Screening data (PubChem BioAssay)
RORg inh = blocks mouse ROR gamma transcriptional activity; P51450; Drosophila S2 Gal4-RORgamma UAS-luciferase reporter, 20 h; Potency, µM (highest dose often 53.6 µM), for the others: at the top dose activity change, negative = inhibition, most hits filed as inhibitors; 310,000 compounds, 5.4% hits; also: nearly all actives have a fitted effect of over 60% in size
Target sequence (P51450 whole entry, looked up, the tested form may be a part): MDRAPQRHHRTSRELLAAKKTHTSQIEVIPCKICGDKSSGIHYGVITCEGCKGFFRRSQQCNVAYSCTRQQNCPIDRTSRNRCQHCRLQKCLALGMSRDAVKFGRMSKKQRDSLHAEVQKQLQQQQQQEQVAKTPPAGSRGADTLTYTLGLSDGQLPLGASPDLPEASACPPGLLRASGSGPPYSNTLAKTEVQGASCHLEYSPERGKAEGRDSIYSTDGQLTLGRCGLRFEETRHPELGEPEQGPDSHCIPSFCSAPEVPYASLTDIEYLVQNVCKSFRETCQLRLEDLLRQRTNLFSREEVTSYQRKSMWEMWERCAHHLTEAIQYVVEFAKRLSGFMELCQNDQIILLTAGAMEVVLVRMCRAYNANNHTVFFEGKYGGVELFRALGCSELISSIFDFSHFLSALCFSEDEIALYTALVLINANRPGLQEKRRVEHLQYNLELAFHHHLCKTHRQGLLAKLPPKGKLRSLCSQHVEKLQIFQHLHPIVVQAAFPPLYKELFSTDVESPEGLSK
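In this cell-based reporter format, copper sulfate (700 uM final) drives Gal4–ROR gamma fusion expression from a metallothionein promoter in Drosophila Schneider cells; compounds preincubated 1 hr, reporter read after 20 hr at ambient temperature.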
TDP1 inh = blocks human tyrosyl-DNA phosphodiesterase 1 | Q9NUW8 | recombinant TDP1, AlphaScreen DNA substrate cleavage | Potency, µM (doses to about 130 µM), for inactives: top-dose activity change, negative = inhibition, actives largely listed as inhibitors | 350,000 compounds, 0.28% hits | AID 485290; also: nearly all actives have a fitted effect of over 40% in size
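Signal: AlphaScreen proximity between streptavidin donor and anti-FITC acceptor beads on intact substrate. Reaction: Tdp1 1 nM, substrate 15 nM final, 5 min RT after 15 min compound preincubation.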
TDP1 cell noCPT = qHTS for Inhibitors of human tyrosyl-DNA phosphodiesterase 1 (TDP1): qHTS in cells in absence of CPT. DT40 Tdp1-/- hTDP1 cells, no CPT, ATP luminescence, 48 h. Potency, µM (titrated, usually from 46.2 µM), for inactives: top-dose activity change, negative = growth inhibition, hits mostly inhibitors. 420,000 compounds, 15% hits; also: nearly all actives have a fitted effect of over 55% in size
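Cells were dispensed at 400 per well, compounds added by pin tool, plates incubated ≥48 hr at 37 °C, then CellTiter-Glo added for 30 min at room temperature before luminescence reading. Line: DT40 Tdp1-/- complemented with hTDP1; camptothecin omitted.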
TDP1 cell CPT = growth inhibition of DT40 Tdp1-/-;hTDP1 cells with camptothecin (screen for TDP1 inhibitors); chicken DT40 Tdp1-/-;hTDP1 cells + 20 nM CPT, ATP luminescence, 48 h; Potency, µM (highest dose often 46.2 µM), for inactives: top-dose activity change, negative = growth inhibition, actives largely listed as inhibitors; 420,000 compounds, 12% hits; also: nearly all actives have a fitted effect of over 55% in size
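Chicken DT40 Tdp1-/- cells stably complemented with human TDP1 were seeded at 400 cells/well in medium containing 20 nM camptothecin, exposed to pin-transferred compounds, and grown at 37 °C for at least 48 hr. Viability was read as ATP luminescence.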
Gal4-VP16 FLuc = inhibits Gal4-VP16 luciferase reporter, ROR gamma counter-screen; Drosophila S2 Gal4-VP16 UAS-luciferase, luminescence, 20 h; Potency, µM (highest dose often 53.6 µM), without a hit: top-dose activity, negative = inhibition, most hits filed as inhibitors; 310,000 compounds, 3.5% hits; AID 2546;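 also: Gal4-VP16 expression switched on by copper sulfate through the metallothionein promoter; nearly all actives have a fitted effect of over 50% in size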
* hit, by the source's call; [ ] = another dose, or the depositor's remark. A selection: hits, their analogues and other compounds. The true share with any hit is near 19%. Calls follow the shape of the dose curve; as a rule, active = well fitted curve in the direction sought with a large enough effect; inconclusive = small, poorly fitted or top-dose-only effect, or another doubt; inactive = no such curve, though single readings can be large; an effect the other way counts as inactive or inconclusive. % is scaled to controls: 0 for no effect and ±100 for the full control effect; potency is read from the fitted curve at half-maximal effect.

Results for CCC(C(=O)N1CCN(c2ccc(OC)cc2)CC1)n1nc(C)n2c(cc3occc32)c1=O (stereo not given) ?
TDP1 inh: 8%; TDP1 cell noCPT: 18µM*; TDP1 cell CPT: 18µM*

Results for O=C(NC(=S)Nc1ccc(CN2CCOCC2)cc1)c1ccc2c(c1)OCCO2 ?
RORg inh: inconclusive; TDP1 inh: 5%; TDP1 cell noCPT: 15µM*; TDP1 cell CPT: inconclusive; Gal4-VP16 FLuc: inconclusive

How did COc1ccc(C(=O)O)cc1NC(=S)NC(=O)Cc1ccc(Cl)cc1 do in these assays?
RORg inh: -8%; TDP1 cell noCPT: 18%; TDP1 cell CPT: -1%; Gal4-VP16 FLuc: -1%

Results for Cc1cccc(-n2c(C)nc3ccsc3c2=O)c1 ?
TDP1 cell noCPT: -32%; TDP1 cell CPT: -13%

How did Brc1ccc(CSc2nnc(-c3cnccn3)n2Cc2ccco2)cc1 do in these assays?
RORg inh: -27%; TDP1 inh: -5%; TDP1 cell noCPT: 15µM*; TDP1 cell CPT: inconclusive; Gal4-VP16 FLuc: -5%[0.365 µM]

What do the screens show for `CN1CCC(OC(=O)c2ccc(Br)cc2)CC1`?
TDP1 cell noCPT: -18%; TDP1 cell CPT: -6%

Results for CC1(C(=O)NCCC(F)(F)F)Cc2c(-c3cccc(C(F)(F)F)c3)ccnc2O1 (stereo not given) ?
TDP1 cell noCPT: 3.3µM*; TDP1 cell CPT: 4.6µM*

What do the screens show for `O=C(Nc1cccc(-c2cnc3ccccc3n2)c1)c1cccc(NC(=O)c2ccco2)c1`?
RORg inh: inconclusive; TDP1 inh: -6%; TDP1 cell noCPT: 15µM*; TDP1 cell CPT: 6.5µM*; Gal4-VP16 FLuc: inconclusive

How did CCOC(=O)C1CCCN(C(=O)c2cccc(S(=O)(=O)N(Cc3ccccc3)c3ccccc3OC)c2)C1 (stereo not given) do in these assays?
TDP1 cell noCPT: 16µM*; TDP1 cell CPT: 23µM*

How did CCCCNS(=O)(=O)c1ccc2nc(NC(=O)c3cccnc3)sc2c1 do in these assays?
TDP1 inh: 0%; TDP1 cell noCPT: inconclusive; TDP1 cell CPT: inconclusive

Results for Cc1[nH]c2ccccc2c1NC(=O)CN1CCN(Cc2ccc3c(c2)OCO3)CC1 ?
RORg inh: 2%; TDP1 inh: 4%; Gal4-VP16 FLuc: 4%

What do the screens show for `NCCCNC(=O)Cn1c(=O)c2c3c(sc2n(Cc2ccccc2)c1=O)CCCC3`?
RORg inh: -8%; TDP1 cell noCPT: inconclusive; TDP1 cell CPT: 21µM*; Gal4-VP16 FLuc: -7%

How did NS(=O)(=O)c1ccc(N/N=C/c2ccccc2C(=O)O)c([N+](=O)[O-])c1 do in these assays?
RORg inh: -43%; TDP1 inh: 4%; TDP1 cell noCPT: 4%; TDP1 cell CPT: 5%; Gal4-VP16 FLuc: -2%

What do the screens show for `C/C(=N\NC(=O)c1ccccc1O)c1ccc(Br)s1`?
RORg inh: 2µM*; TDP1 inh: -1%; TDP1 cell noCPT: inconclusive; TDP1 cell CPT: 15µM*; Gal4-VP16 FLuc: 2µM*

What do the screens show for `O=C(c1cccnc1)C1CCCN(Cc2ccc3c(c2)CN(C(=O)c2cn4ccccc4n2)CCO3)C1` (stereo not given)?
TDP1 cell noCPT: inconclusive; TDP1 cell CPT: -3%[9.04 µM]

Results for C=CCC(CC)C(=O)NC(=O)N1CCCc2ccccc21 (stereo not given) ?
RORg inh: 21%; TDP1 inh: -3%; TDP1 cell noCPT: -1%; TDP1 cell CPT: inconclusive; Gal4-VP16 FLuc: -6%

Results for C=CCN1CN(Cc2ccco2)CNC1=S ?
RORg inh: 13µM*; TDP1 inh: 3%; TDP1 cell noCPT: inconclusive; TDP1 cell CPT: -21%; Gal4-VP16 FLuc: inconclusive

How did COc1ccc(CC(=O)OCC(=O)N2CCN(S(=O)(=O)c3ccc(C)cc3C)CC2)cc1OC do in these assays?
TDP1 inh: 1%; TDP1 cell noCPT: inconclusive; TDP1 cell CPT: inconclusive

What do the screens show for `Cc1cc(N)c2ccccc2[n+]1CCCCCCCCCCCCCC[n+]1c(C)cc(N)c2ccccc21`?
TDP1 inh: 24%[56.1 µM]

Results for COc1cc2c(cc1NC(=O)c1cncc(Br)c1)oc1ccccc12 ?
RORg inh: 5%; TDP1 inh: 1%; TDP1 cell noCPT: -24%; TDP1 cell CPT: -12%; Gal4-VP16 FLuc: -12%

Results for COc1ccccc1N1C(=O)[C@@H]2C(C(=O)CN3C(=O)c4ccccc4C3=O)=NN[C@@H]2C1=O ?
RORg inh: 5%; TDP1 cell noCPT: 1%; TDP1 cell CPT: 4%; Gal4-VP16 FLuc: -8%

Results for COc1cc([N+](=O)[O-])ccc1NC(=O)/C=C/C(=O)O ?
RORg inh: -6%; TDP1 inh: 3%; TDP1 cell noCPT: -2%; TDP1 cell CPT: 2%; Gal4-VP16 FLuc: -4%

What do the screens show for `COc1ccc(CCNc2nc(SCc3ccc(F)cc3)nc3ccccc23)cc1OC`?
TDP1 inh: 0%; TDP1 cell noCPT: 7.3µM*; TDP1 cell CPT: 7.3µM*

Results for COc1cc(N=C2C(=O)N3CCCc4cccc2c43)cc(OC)c1 ?
RORg inh: 1%; TDP1 inh: 5%; TDP1 cell noCPT: inconclusive; TDP1 cell CPT: -27%; Gal4-VP16 FLuc: 6%

Results for CCOC(=O)C(C(=O)OCC)N(C#N)c1nc(N(C)C)nc(N(C)C)n1 ?
RORg inh: -4%; TDP1 inh: -4%; TDP1 cell noCPT: -12%; TDP1 cell CPT: 10%; Gal4-VP16 FLuc: 3%

Results for O=C(CSc1nnc(CNC(=O)c2c(F)cccc2Cl)o1)NCc1ccc2c(c1)OCO2 ?
RORg inh: 13%; TDP1 inh: 5%; TDP1 cell noCPT: -10%; TDP1 cell CPT: -13%; Gal4-VP16 FLuc: -8%

How did CCOC(=O)/C(=C/c1c[nH]c2ccccc12)NC(C)=O do in these assays?
RORg inh: 21%; TDP1 inh: 6%; TDP1 cell noCPT: -16%; TDP1 cell CPT: -12%; Gal4-VP16 FLuc: -10%

How did O=C(Cc1csc(Nc2nc(=S)[nH]c3ccccc23)n1)NCc1cccc(Cl)c1 do in these assays?
RORg inh: 6.3µM*; TDP1 inh: 8%; TDP1 cell noCPT: 18µM*; TDP1 cell CPT: inconclusive; Gal4-VP16 FLuc: inconclusive
